Source: PubChem (National Center for Advancing Translational Sciences (NCATS))
HT1080-NT tox: kills 2HG-producing HT-1080-NT fibrosarcoma cells; HT-1080-NT fibrosarcoma viability, CellTiter-Glo ATP luminescence, 48 h; Potency, µM (series often up to 46.1 µM), without a hit: at the top dose activity, negative = less viability, hits mostly cytotoxic; hit rate 1.6% among 360,000; AID 686970;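 note: NT is the 2HG producing partner of a matched IDH1 knockdown line; 0% = DMSO-treated cells and -100% = media-only wells without cells; nearly all actives have a fitted effect of over 55% in size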
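750 cells/well, RPMI + 5% FBS; 2 h settle, compound pin-transfer, 48 h at 37 degrees C. CellTiter-Glo 10 min RT, luminescence. Normalized to DMSO and media-only wells.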
SW480 rerep: induces DNA re-replication in SW480 colon adenocarcinoma cells | hit rate 1.8% among 340,000 | Potency, µM (highest dose often 46.1 µM), for the others: at the top dose re-replication activation, actives largely listed as activators | SW480 DNA re-replication, Hoechst DNA content imaging, 48 h | AID 624297; note: % of control where 0% means no effect; nearly all actives have a fitted effect of over 55% in size
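Compounds, transferred as 23 nL by pin tool, were incubated with cells for 48 hr; DNA content per nucleus was then quantified by Hoechst staining and fluorescence plate imaging.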
MCF10A rerep: DNA re-replication induction in MCF 10a cells; MCF 10A DNA re-replication, Hoechst nuclear intensity, 48 h; Potency, µM (top dose mostly 46.1 µM), without a hit: at the top dose activity, positive = re-replication, most hits filed as activators; hit rate 2.9% among 350,000; note: % of control where 0% means no effect; nearly all actives have a fitted effect of over 50% in size
KB-V1 MDR tox: KB-V1 MDR subline cytotoxicity. hit rate 3.4% among 400,000. Potency, µM (titrated, usually from 46.1 µM), actives largely listed as cytotoxic. KB-V1 MDR cells viability, CellTiter-Glo, 72 h. AID 1347076; note: % is set by controls: 0 for no effect and ±100 for the full control effect; nearly all actives have a fitted effect of over 60% in size
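Luminescent ATP read-out (CellTiter-Glo, 10 min) measures survival of drug-selected KB-V1 MDR cells after 72 h, 37 degrees C compound exposure. Medium: phenol-red-free DMEM, 10% FBS. Values from fitted concentration-response curves.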
HT1080 IDH1KD tx: HT-1080 IDH1 knockdown cell toxicity (counter line); HT-1080 IDH1 knockdown viability, ATP luminescence, 48 h; Potency, µM (top dose mostly 46.1 µM), inactives show at the highest dose activity, negative = toxicity, hits mostly cytotoxic; hit rate 2% among 360,000; AID 686971;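 note: 0% = DMSO wells and -100% = cell-free medium wells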
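IDH1KD HT-1080 cells, 750/well, RPMI + 5% FBS; compound pinned after 2 h settling; 48 h, 37 °C; CellTiter-Glo luminescence; % activity normalised to DMSO and no-cell wells; curves fitted, classed by r2 and efficacy.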
KB-3-1 tox: KB-3-1 parental cell cytotoxicity. KB-3-1 viability, CellTiter-Glo ATP luminescence, 72 h. Potency, µM (series often up to 46.1 µM), usual class: cytotoxic. hit rate 1.4% among 400,000; note: % is set by controls: 0 for no effect and ±100 for the full control effect; nearly all actives have a fitted effect of over 60% in size
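KB-3-1 parental drug-naive adenocarcinoma cells in DMEM/10% FBS, incubated 72 h at 37 C with pin-transferred compounds across a concentration series. Viability by CellTiter-Glo luminescence; concentration-response curves fitted after normalization.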
* = called active by the depositor; i = inactive; ? = inconclusive; / = no result shown. The list is not random: actives were taken first. Their share in the collection is about 8%. Calls come from the whole dose curve; as a rule, active = well fitted curve in the direction sought with a large enough effect; inconclusive = small, poorly fitted or top-dose-only effect, or another doubt; inactive = no such curve, though single readings can be large; an effect the other way counts as inactive or inconclusive. Potency is the fitted concentration of half-maximal effect.

SMILES | HT1080-NT tox | SW480 rerep | MCF10A rerep | KB-V1 MDR tox | HT1080 IDH1KD tx | KB-3-1 tox
COc1ccc(N2CCN(C(=O)c3ccc(S(=O)(=O)N4CCOCC4)cc3)CC2)cc1 | 5.2% | -1.5% | 3.9% | 16.4µM* | -4.2% | i
O=C(Nc1ccccc1OC(=O)c1ccccc1)c1ccccc1 | ? | ? | ? | i | 14.6µM* | ?
C/C(=N/NC(=O)c1ccc(Br)o1)C(C)C | 12.3% | 0.517µM* | 0.8% | i | 8.4% | i
CN(CC1CCOCC1)C(=O)CC1C(=O)NCCN1Cc1ccc(-c2ccccc2)cc1 (centres undefined) | -3.9% | -8.7% | 9.3% | i | 4.7% | i
CNc1ccc(Br)cc(C(=O)/C=C/c2ccc(OC)cc2)c1=O | 0.2% | -5.9% | ? | ? | 3.2% | ?
O=C(c1cc(-c2ccccc2Cl)nc2ccccc12)N1CCOCC1 | 2.0% | -1.6% | -3.6% | i | 2.4% | i
CCC1(C)Cc2c(sc3nnn(CC(=O)Nc4ccccc4)c(=O)c23)CO1 (centres undefined) | -9.4% | 2.1% | -2.6% | 7.31µM* | -17.2% | i
O=S(=O)(O)c1cccc2cccc(Nc3ccccc3)c12 | -2.2% | 16.4µM* | 20.6µM* | i | 2.7% | i
Nc1nonc1-c1nc2ccccc2n1CC(=O)N/N=C\c1ccc(-c2ccc(Cl)cc2)o1 | 0.8% | ? | 8.91µM* | ? | 1.6% | ?
CN1CCN(S(=O)(=O)c2ccc(Cc3ccc(S(=O)(=O)N4CCN(C)CC4)cc3)cc2)CC1 | -19.1% | 9.4% | 20.6µM* | i | -23.1% | i
Cc1cccc(Nc2nnc(SC/C(O)=C(\C#N)c3nc4ccccc4[nH]3)s2)c1C | 8.5% | ? | 13µM* | i | 11.3% | i
CC(=O)c1ccc2c(c1)C1C=CCC1C(c1cc3c(cc1Br)OCO3)N2 (centres undefined) | 5.8µM* | 11.6µM* | 4.11µM* | 6.51µM* | 3.66µM* | 5.8µM*
Cc1ccc(N(CC(O)Cn2c3ccccc3c3ccccc32)S(C)(=O)=O)cc1 (centres undefined) | ? | -4.7% | 16.3% | i | ? | ?
C#CC(C)OC(=O)C(C)NC(=O)c1ccccc1 (centres undefined) | 12.9% | -0.1% | 18.7% | i | 9.3% | i
Cc1ccc(S(=O)(=O)N2CCN(C(=O)c3ccc(N4CCCC4)c([N+](=O)[O-])c3)CC2)cc1 | -0.3% | ? | 2.3% | ? | 11.1% | i
O=C(O)CN1C(=O)c2ccc(Oc3cccc4c3C(=O)N(CC(=O)O)C4=O)cc2C1=O | 9.0% | -0.3% | -2.8% | i | 12.7% | i
CCN(CC)S(=O)(=O)c1cc(NC(=O)CNc2cccc(S(=O)(=O)N3CCOCC3)c2)ccc1C | 6.51µM* | 11.3% | 21.2% | i | 18.4µM* | 8.2µM*
CC(=O)Nc1ccc(-c2ccnc3c2CC(C)(C(=O)Nc2cccc(C(F)(F)F)c2)O3)cc1 (centres undefined) | ? | / | / | ? | ? | i
COc1ccc(-c2nc(-c3ccccc3)nc(N3CCN(C)CC3)c2C#N)cc1 | 4.5% | -16.6% | 10.8% | ? | 0.0% | ?
C(#Cc1ccccc1)C[N+]1(CC#Cc2ccccc2)CCCCC1 | ? | -0.8% | 0.3% | i | ? | 18.4µM*
Cn1c2ccccc2c2cc(/C=N/NC(=O)c3ccc(N)cc3)ccc21 | ? | ? | ? | i | ? | ?
Cc1cc(/C=N/n2cnnc2)c(C)n1-c1ccc(OCc2ccc(Cl)cc2)cc1 | -18.3% | 2.2% | ? | 3.66µM* | ? | 8.2µM*
O=C(CN1CCN(c2ccccc2)CC1)N1CCN(c2ccccc2)CC1 | -2.4% | -0.1% | -3.6% | 20.6µM* | 1.1% | i
O=C(OC[C@H]1O[C@@H](OC(=O)c2cc(O)c(O)c(OC(=O)c3cc(O)c(O)c(O)c3)c2)[C@H](OC(=O)c2cc(O)c(O)c(OC(=O)c3cc(O)c(O)c(O)c3)c2)[C@@H](OC(=O)c2cc(O)c(O)c(OC(=O)c3cc(O)c(O)c(O)c3)c2)[C@@H]1OC(=O)c1cc(O)c(O)c(OC(=O)c2cc(O)c(O)c(O)c2)c1)c1cc(O)c(O)c(OC(=O)c2cc(O)c(O)c(O)c2)c1 | 11.2µM* | / | / | / | ? | /
Cc1ccc(S(=O)(=O)N2CCN(C(=O)[C@H](Cc3ccccc3)NC(=O)c3ccco3)CC2)cc1 | -1.4% | 2.3% | 9.2% | i | 3.2% | ?
SMILES | HT1080-NT tox | SW480 rerep | MCF10A rerep | KB-V1 MDR tox | HT1080 IDH1KD tx | KB-3-1 tox
COC(=O)C1C2CC3c4[nH]c5cc(OC)ccc5c4CCN3CC2CC(OC(=O)CC(C)=O)C1OC (centres undefined) | -13.0% | ? | ? | i | ? | i
Cc1cc(C)c(C#N)c(SCc2ccc(F)cc2)n1 | 13.7% | -8.2% | -3.9% | ? | 9.2% | i
CCCCCCc1cc2cc(-c3nnc(-c4ccc(C)cc4)o3)c(=O)oc2cc1O | / | / | / | i | / | i
CCCCCN(C(=O)CCC(=O)OCc1ccc(C(C)C)cc1)c1c(N)n(CCCC)c(=O)[nH]c1=O | -5.5% | 22.3% | 23.1µM* | i | -14.0% | i
Cc1ccc2c(c1)N(CC(=O)NCCCN1CCN(C)CC1)C(=O)CO2 | -0.3% | 6.5% | -1.0% | i | 10.5% | i
COc1ccc2cnnc(SCC(=O)Nc3ccccc3)c2c1OC | -0.5% | -5.8% | -7.9% | 2.91µM* | -0.1% | i
O=C(CCl)N(c1ccccc1)C1CCCCC1 | 5.17µM* | ? | 20.6% | ? | 3.26µM* | i
COc1ccc(NC(=O)c2cc(-c3ccccc3OC)on2)cc1 | 4.47µM* | 3.55µM* | ? | 1µM* | 6.31µM* | 3.98µM*
CC1CCN(CCCNS(=O)(=O)c2ccc3c(c2)CCN3C(=O)C2CC2)CC1 | 3.7% | -23.0% | 2.9% | ? | 5.5% | i
Cc1[nH]n(-c2ccc([N+](=O)[O-])cc2)c(=O)c1C=NCCc1c(C)[nH]c2ccccc12 | -22.6% | / | 5.7% | 16.4µM* | -23.2% | i
COc1ccc(S(=O)(=O)N2CCN(C(=O)c3ccc([N+](=O)[O-])o3)CC2)cc1 | ? | ? | ? | i | ? | i
COc1cc2oc3ccc(C#Cc4ccccn4)cc3c(=O)c2cc1OC | 11.1% | ? | 20.6µM* | ? | -0.9% | i
CS(=O)(=O)N(CC(=O)N/N=C/c1ccccc1C(=O)O)c1cccc(Cl)c1Cl | 2.3% | 5.3% | 0.9% | i | -8.9% | i
CSc1ccccc1NC(=O)Cn1c(-c2cscn2)nc2ccccc21 | 1.0% | -9.2% | 20.8% | 16.4µM* | -18.9% | i
COc1ccc(CCNC(=O)CNC(=O)N2CC(=O)Nc3ccccc32)cc1OC | 12.3% | / | / | i | 7.8% | i
COc1ccc(CN(CCc2ccccc2)Cc2ccccc2)cc1OC | -13.3% | -19.2% | ? | i | -17.3% | i
O=C(N/N=C\c1cccc(Cl)c1)c1n[nH]c2c1CCCC2 | -5.9% | -8.2% | ? | i | -29.2% | i
COc1cccc(C(=O)C2CCCN(Cc3cccn3-c3ccccn3)C2)c1 (centres undefined) | ? | 5.4% | -1.9% | i | ? | i
